In the library only some 10% were active in any assay of this set; here they are far more common.
BAZ2B block: inhibitors of human BAZ2B bromodomain; AID 504333; AlphaScreen BAZ2B-H3K14Ac peptide displacement; Potency, µM (doses to about 114 µM), without a hit: at the highest dose activity change, negative = inhibition, usual class: inhibitors; Q9UIF8; 4.4% of 360,000 active; note: % is set by controls: 0 for no effect and ±100 for the full control effect; nearly all actives have a fitted effect of over 60% in size
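Complex of BAZ2B and biotin-H3K14Ac (50 nM apiece) forms over 30 min at RT, then faces library compounds up to 110 uM for another 30 min; AlphaScreen beads added, 20 min dark incubation, luminescence read.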
HP1b chromo inh: HP1-beta chromodomain-methylated histone interaction inhibition. AlphaScreen HP1-beta / biotin-H3K9me3 peptide binding. AID 540317. P83916. 0.56% of 390,000 active. Potency, µM (top dose mostly 114 µM), inactives show at the highest dose activity change, negative = inhibition, usual class: inhibitors; note: nearly all actives have a fitted effect of over 70% in size
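AlphaScreen: HP1-beta (50 nM) preformed 30 min with biotin-H3(1-18)K9me3 peptide (50 nM) in PBS pH 7.4, 0.01% Tween-20. Compound added for 30 min at RT, then streptavidin donor/nickel chelate acceptor beads (10 ug/mL) for 30 min.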
JMJD2A Tudor inh: blocks the human JMJD2A Tudor domain; O75164; AlphaScreen JMJD2A-Tudor / H3K4me3 peptide binding; Potency, µM (series often up to 114 µM), without a hit: at the top dose activity change, negative = inhibition, usual class: inhibitors; 4.4% of 390,000 active; AID 504339; note: % is set by controls: 0 for no effect and ±100 for the full control effect; nearly all actives have a fitted effect of over 50% in size
Target sequence (O75164 whole entry, looked up, the tested form may be a part): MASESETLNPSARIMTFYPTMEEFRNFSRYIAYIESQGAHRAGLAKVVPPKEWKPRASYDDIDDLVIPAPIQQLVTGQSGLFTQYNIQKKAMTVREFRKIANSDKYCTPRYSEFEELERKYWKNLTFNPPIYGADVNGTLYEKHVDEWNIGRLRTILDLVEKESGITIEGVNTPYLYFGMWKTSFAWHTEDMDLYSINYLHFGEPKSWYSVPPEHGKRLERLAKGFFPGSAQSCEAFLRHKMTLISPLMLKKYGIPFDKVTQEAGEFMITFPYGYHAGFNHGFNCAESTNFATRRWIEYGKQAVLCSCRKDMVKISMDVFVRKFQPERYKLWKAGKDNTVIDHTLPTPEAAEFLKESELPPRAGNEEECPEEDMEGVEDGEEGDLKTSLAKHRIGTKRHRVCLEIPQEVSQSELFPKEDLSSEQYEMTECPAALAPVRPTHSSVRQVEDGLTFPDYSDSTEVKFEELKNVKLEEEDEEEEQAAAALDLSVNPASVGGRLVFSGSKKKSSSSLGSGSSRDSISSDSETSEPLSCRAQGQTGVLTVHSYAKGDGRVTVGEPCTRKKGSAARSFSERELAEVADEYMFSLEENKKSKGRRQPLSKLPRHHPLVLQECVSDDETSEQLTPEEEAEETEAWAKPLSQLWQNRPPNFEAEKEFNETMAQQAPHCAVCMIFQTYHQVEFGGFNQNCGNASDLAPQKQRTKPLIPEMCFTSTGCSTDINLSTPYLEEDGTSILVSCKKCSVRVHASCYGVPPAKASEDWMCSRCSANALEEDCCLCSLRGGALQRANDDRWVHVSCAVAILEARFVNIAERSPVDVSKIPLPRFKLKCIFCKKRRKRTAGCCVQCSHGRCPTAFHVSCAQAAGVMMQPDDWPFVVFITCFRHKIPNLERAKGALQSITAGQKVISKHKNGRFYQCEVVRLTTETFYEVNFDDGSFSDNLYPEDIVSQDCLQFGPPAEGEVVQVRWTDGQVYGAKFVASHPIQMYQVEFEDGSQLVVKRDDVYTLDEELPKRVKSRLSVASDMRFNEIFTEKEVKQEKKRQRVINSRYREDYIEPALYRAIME
GLS inh: blocks human kidney-isoform glutaminase activity; Potency, µM (series often up to 45.5 µM), without a hit: top-dose activity change, negative = inhibition, most hits filed as inhibitors; GLS enzymatic activity, qHTS titration; AID 624170; 0.21% of 410,000 active; O94925; note: % is set by controls: 0 for no effect and ±100 for the full control effect
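Read-out is an Amplex red fluorescence increase coupled through glutamate oxidase and HRP, measured before and after 30 min room-temperature incubation. hKGA is in 45 mM KH2PO4 (pH 8.2) with 0.02% Tween-20; glutamine added as 1mM solution.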
G9a inh: blocks human histone lysine methyltransferase G9a | G9a H3K9 monomethylation, AlphaScreen, 2 h | Potency, µM (top dose mostly 102 µM), without a hit: at the top dose activity, negative = inhibition, actives largely listed as inhibitors | 8.8% of 350,000 active | AID 504332; note: % is set by controls: 0 for no effect and ±100 for the full control effect; nearly all actives have a fitted effect of over 75% in size
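Methyltransferase reactions run at room temperature for 2 h (20 nM enzyme, 500 nM biotin-H3K9 peptide, 20 uM SAM) after a 15 min compound preincubation; product detected by AlphaScreen beads and anti-H3K9me1 antibody.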
Starred values were filed as active, the others as inactive; ? = inconclusive; · = no result given; ! = a repeat was not active; [ ] = another dose, or the depositor's remark. Calls come from the whole dose curve; as a rule, active = well fitted curve in the direction sought with a large enough effect; inconclusive = small, poorly fitted or top-dose-only effect, or another doubt; inactive = no such curve, though single readings can be large; an effect the other way counts as inactive or inconclusive. Potency is the fitted concentration of half-maximal effect.

SMILES	BAZ2B block	HP1b chromo inh	JMJD2A Tudor inh	GLS inh	G9a inh
Cc1nc(CSc2nnc(C)s2)cs1	-10%	59%	-2%	-2%	45µM*
Cc1cccc(NC(=O)CN2C(=O)S/C(=C\c3ccccn3)C2=O)c1	4%	69%	-14%	-2%	-38%
O=C(CN1CC(=O)Nc2ccccc21)Nc1ccc(F)c(F)c1	-1%	51%	-5%	-16%	8.9µM*
CC(C)(C)Nc1nc(Cl)nc(NCc2ccccc2)n1	0%	30%	3%	9%	21%
Cc1[nH]n(-c2ccccc2)c(=O)c1N=Nc1ccccc1	2.5µM*	?	11µM*	-1%	3.5µM*
CCc1n(CC(O)COCC2CC=CCC2)c2ccccc2[n+]1C (stereo not given)	-22%	-16%	?	0%	50µM*
CN(C)CCN1C(=O)C(=O)/C(=C(/O)c2ccc(S(=O)(=O)N3CCOCC3)cc2)C1c1ccccc1 (stereo not given)	-2%	12%	-20%	11%	-5%
COc1ccccc1NC(=O)c1cc2ccccc2o/c1=N\O	79µM*	-7%	?	-17%	14µM*
COC(=O)Cc1ccc(NC(=O)c2ccc(Br)o2)cc1	-1%	42%	-9%	-1%	-29%[12.7 µM]
CCCCN(CC)CCCNC(=S)Nc1ccc2nc(N3CCN(CC)CC3)cc(C)c2c1	-20%	-11%	-26%	?	50µM*
CCCN1CCCc2cc(CN(CCCN3CCOCC3)C(=O)Nc3ccc(OCC)cc3)ccc21	40µM*	?	28µM*	17%	13µM*
Cc1nn(CC(=O)Nc2ccncc2)c(C)c1[N+](=O)[O-]	-4%	24%	1%	0%	0%[59 µM]
Cc1ccc(C2=NN(C(=O)CSc3nc4ncc(Cl)cc4[nH]3)C(c3ccco3)C2)cc1 (stereo not given)	·	11%	-18%	9%	22µM*
CCSc1nnc2c(n1)OC(c1ccc(C)s1)Nc1ccccc1-2 (stereo not given)	-17%	9%	-12%	-6%	5%[59 µM]
COC(=O)c1scc(-c2ccc(C)cc2)c1S(=O)(=O)Nc1ccc(N(C)C)cc1	8.9µM*	?	?	28%	?
Cc1ccc(CNc2cccnc2)cc1	-13%	31%	-20%	22%	6%
Cc1ccc(C(=O)C2=C(O)C(=O)N(Cc3ccco3)C2c2ccc(N(C)C)cc2)o1 (stereo not given)	35µM*	22%	?	-4%	·
CC(C)c1ccc(Nc2c(-c3ccccc3O)nc3cnccn23)cc1	?	3%	?	1%	?
Cc1c(C(=O)O)cccc1-c1ccc(C=O)o1	-10%	5%	-31%	-17%	?
CN1CCc2nc(SCC(=O)Nc3ccc(F)cc3)c(C#N)cc2C1	-3%	·	·	·	6.3µM*
CC(=O)OCCCCCCCCCCC[N+]1(C)CCCCC1	-21%	19%	-2%	-2%	45µM*
CCCCCC(=O)NC(NC(=S)N1CCOCC1)C(Cl)(Cl)Cl (stereo not given)	1%	38%	1%	15%	6%[59 µM]
CCOc1ccccc1N1CCN(Cc2cccc(OC)c2O)CC1	-11%	14%	-23%	20%	-5%[59 µM]
CCN(CC)c1ccc(/C=N/NC(=O)c2c(Cl)cnn2C)c(O)c1	79µM*	43%	-33%	7%	-3%[59 µM]
O=C(NCC1CCCO1)c1[nH]c(C(F)(F)F)nc1-c1ccccc1 (stereo not given)	·	·	·	1%	·
SMILES	BAZ2B block	HP1b chromo inh	JMJD2A Tudor inh	GLS inh	G9a inh
Nc1nonc1-n1nnc(C(=O)N/N=C/c2ccccn2)c1-c1ccccc1	?	46%	?	13%	23%
COc1ccc(/C(C)=N/NC(=O)c2ccc(N(C)C)cc2)cc1	-4%	30%	-13%	30%	·
CCN1CCN(C(=S)c2ccc(OC)cc2)CC1	-2%	-14%	-25%	14%	11µM*
CC(=O)c1cccc(NC(=O)CSc2nc3ccccc3c(=O)n2CCCN2CCOCC2)c1	·	25%	-17%	5%	·
Cc1cccc(NC(=S)NC(NC(=O)c2ccco2)C(Cl)(Cl)Cl)c1 (stereo not given)	-28%	30%	-3%	-3%	14µM*
COc1ccccc1/C=N/Nc1nncc2ccccc12	-33%	-30%	?	0%	?
CC(SC(C)C(=O)NN=Cc1c[nH]c2ccccc12)C(=O)NN=Cc1c[nH]c2ccccc12 (stereo not given)	·	23%[57 µM]	-21%	27%	·
COc1cc2c(cc1OC)C1(Nc3c-2c(-c2ccccc2)nn3-c2ccccc2)C(=O)Nc2ccccc21 (stereo not given)	?	-33%	?	16%	79µM*
NC(=O)c1cccc(-c2csc(C(O)c3cccc(Cl)c3)n2)c1 (stereo not given)	·	·	·	-9%	·
N#Cc1c2n(c(=S)n(-c3ccccn3)c1=O)CCCCC2	5%	23%	-13%	0%	22µM*
Cc1c(Cl)cccc1-n1c(-c2cccnc2)n[nH]c1=S	-2%	43%	35µM*	-2%	16%[12.7 µM]
O=C(CCCn1cnc2ccccc2c1=O)Nc1ccccc1F	3%	18%	-9%	-6%	35µM*
CCN(CC)c1ccc(/C=N/Nc2ccc(C)cc2)c(O)c1	45µM*	21%	-1%	2%	1.8µM*
COCCNCc1cc(C)n(-c2cc(S(=O)(=O)N3CCOCC3)ccc2N2CCCC2)c1C	·	-37%	5µM*	-13%	·
NC(=O)CC(NSc1ccccc1[N+](=O)[O-])C(=O)O (stereo not given)	?	-8%	35µM*	23%	?
COc1cccc(C(=O)Nc2ccc3c(c2)C(=O)c2ccccc2C3=O)c1	-36%	-12%	18µM*	2%	-14%[59 µM]
CC1CC(C)(C)NC(=S)O1 (stereo not given)	-7%	2%	-8%	6%	79µM*!
COc1ccc(CC(CC(=O)O)C(=O)Nc2ccc(Cl)c(Cl)c2)cc1 (stereo not given)	3%	1%	8.9µM*	-9%	6%
Cc1nc2ccccn2c1-c1ccnc(=S)[nH]1	-30%	40%	-24%	?	10µM*

Screens from PubChem BioAssay.
